# According to PubChem BioAssay:
# Where “and” joins values, the source holds several entries; their conditions need not be identical. Equal values may be shown once. Inconclusive results are not listed. More than one record can exist for a structure, and the calls need not agree. Calls of active or inactive are those of the source. Unless noted, the rule behind the calls is not given here.
# How the values were obtained:
# [1] = growth inhibition of DIPG glioma cells, dose response, cell-based, SU-DIPG-XVII, MIPE5.0, CellTiter-Glo, qHTS (AID 1347060; cut-off not given, nearly all actives have AC50 up to about 26 µM;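 for AC50: cells exposed to compound for 48 hours before viability readout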); settings: SU-DIPG-XVII viability, CellTiter-Glo ATP luminescence
# [2] = viability loss in pontine glioma line – cell-based, SU-DIPG-XXV, MIPE5.0, CellTiter-Glo, qHTS, dose response (AID 1347065; cut-off not given, nearly all actives have AC50 up to about 26 µM;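 note: cells exposed to compound for 48 hours before ATP readout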); settings: CellTiter-Glo ATP luminescence
# [3] = LFS_MB_P medulloblastoma growth inhibition, cell-based, chromothripsis tumors, cisplatin or BGB combos (AID 1671449; in the data active = inhibition above about 80%;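 note: cells exposed for 96 hours; 0% = vehicle DMSO and 100% = killing by high DMSO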); settings: LFS_MB_P medulloblastoma cells
# [4] = HDN33 neuroblastoma growth inhibition, cell-based, chromothripsis tumors, cisplatin or BGB combos (AID 1671450; in the data active = inhibition above about 80%;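 note: cells exposed to compound for four days; 0% = vehicle DMSO and 100% = cell killing by high DMSO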); settings: HDN33 neuroblastoma cells, stronger effect = higher value
# [5] = LFS_MB_1R medulloblastoma cell growth inhibition, synergistic combos for chromothripsis tumors, cisplatin or BGB combos (AID 1671452; in the data active = inhibition above about 80%;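 note: cells exposed for 96 hours before readout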); settings: LFS_MB_1R medulloblastoma cells, stronger effect = higher value
# [6] = HTB85 osteosarcoma cell growth inhibition, synergistic combos for chromothripsis tumors, BGB or cisplatin IC20 combos (AID 1671453; in the data active = inhibition above about 80%;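 note: cells exposed for 96 hours before readout; 0% = vehicle DMSO and 100% = high DMSO killing control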); settings: HTB85 osteosarcoma cells, drug combinations, stronger effect = higher value
# [7] = MDA-MB-436 breast carcinoma cell growth inhibition, synergistic combos for chromothripsis tumors, BGB or cisplatin combos (AID 1671458); settings: MDA-MB-436 breast carcinoma growth inhibition, drug combinations, stronger effect = higher value;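 note: cells exposed for 96 hours; 0% = vehicle DMSO and 100% = killing by high DMSO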
# [8] = growth inhibition of BT084 medulloblastoma cells, cell-based, ICGC_MB145, cisplatin and BGB IC40 combos (AID 1671461; in the data active = inhibition above about 80%;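 note: cells exposed to drugs for 96 hours; 0% = vehicle DMSO and 100% = high DMSO full killing control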); settings: drug combinations, stronger effect = higher value
# [9] = growth inhibition of RCMB18 medulloblastoma cells, cell-based, cisplatin and BGB IC40 combos (AID 1671462; in the data active = inhibition above about 80%;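 note: cells exposed to compound for four days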); settings: stronger effect = higher value
# [10] = growth inhibition of CRL1545 osteosarcoma cells, cell-based, cisplatin and BGB IC20 combos (AID 1671464; in the data active = inhibition above about 80%;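 note: cells exposed to compound for 96 hours before readout; 0% = vehicle DMSO and 100% = high DMSO killing control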); settings: stronger effect = higher value
# [11] = growth inhibition of DIPG glioma cells, dose response, cell-based, SU-DIPG-XIII, MIPE5.0, CellTiter-Glo, qHTS (AID 1347064; cut-off not given, nearly all actives have AC50 up to about 23 µM;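 for AC50: cells exposed to compound for 48 hours before the viability read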); settings: SU-DIPG-XIII viability, CellTiter-Glo ATP luminescence
# [12] = SU-DIPG-VI glioma cell viability, MIPE4.0 library, CellTiter-Glo luminescence, qHTS (AID 1347066; cut-off not given, nearly all actives have AC50 up to about 30 µM;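 note: cells exposed to compound for 48 hours before readout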); settings: CellTiter-Glo ATP luminescence
# [13] = SU-DIPG-XXV glioma cell viability, MIPE5.0 library, qHTS (AID 1347068; cut-off not given, nearly all actives have IC50 up to about 30 µM;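 for IC50: cells exposed to compound for 48 hours before viability readout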)
# [14] = hESC survival regulators, cell-based (AID 493140); settings: human embryonic stem cell survival screen; stronger effect = higher value;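 note: cells exposed to compounds for four days before counting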
# [15] = circadian clock period modulators, cell-based, LOPAC library, luminescence reporter (AID 2774); settings: circadian reporter cells, at 7 µM, actives lie on both sides;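 note: values are relative to mean of DMSO wells on each plate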
# [16] = test system: Hepatitis C virus NS3 helicase; experiment: HCV NS3 helicase inhibitors, primary screen, biochemical, fluorescence polarization, LOPAC1280 library (AID 687035; in the data active = inhibition above about 37%); settings: Purified HCV NS3 helicase, Cy5-dT15 ssDNA binding fluorescence polarization; stronger effect = higher value; concentration not given here
# [17] = Cy5 fluorescence quenching or enhancement artefacts, artefact control for HCV NS3 helicase inhibitor project, biochemical, LOPAC1280 (AID 687037); settings: Cy5-DNA-NS3h complex fluorescence interference counterscreen
# [18] = test system: Aerobactin synthetase IucA (Klebsiella pneumoniae); experiment: IucA aerobactin synthetase inhibitors, biochemical, Tocris library, absorbance (AID 1345561); settings: purified IucA enzyme assay, absorbance (OD) read-out; stronger effect = lower value;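 tested at 8 µM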;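 note: 100% = enzyme without compound and 0% = no enzyme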
# [19] = phospholipid biosynthesis inhibitors in animal cells, primary screen, cell-based, LOPAC library, screen 4 (AID 1347384); settings: phospholipid biosynthesis inhibition screen, at 10 µM
# [20] = reducers of polyQ inclusions in PC12 cells, cell-based, NGF-treated PC12, GFPQ80 (AID 1614); settings: PC12 NGF-treated GFP-polyQ80 inclusion reduction;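 note: lower means fewer inclusions and 0 means no inclusions at all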
# [21] = measured here: combination with BGB IC40, at 0.05 µM
# [22] = measured here: with BGB IC20 combination, at 0.5 µM
# [23] = measured here: with cisplatin IC20 combination, at 0.5 µM
# [24] = measured here: combination with cisplatin, at 0.5 µM
smiles,measurement,setting,value
COc1cc([C@@H]2c3cc4c(cc3[C@@H](O[C@@H]3O[C@@H]5CO[C@@H](c6cccs6)O[C@H]5[C@H](O)[C@H]3O)[C@H]3COC(=O)[C@H]23)OCO4)cc(OC)c1O,AC50,[1],0.332 µM (active)
same,AC50,[2],5.9 µM (active)
same,inhibition,"[3]; at 0.5 µM, stronger effect = higher value",-18.8% (inactive) and -25.9% (inactive)
same,inhibition,"[3]; measured here: combination with BGB IC20, at 0.005 µM",-25.8% and -10.9%
same,inhibition,"[3]; measured here: combination with BGB IC40, at 0.005 µM",-33.2% and -18.4%
same,inhibition,[3]; [21],-33.7% and -25%
same,inhibition,"[3]; measured here: combination with cisplatin, at 0.5 µM, stronger effect = higher value",-32.6% and -15.4%
same,inhibition,"[3]; measured here: combination with cisplatin, at 5 µM, stronger effect = higher value",28.9% and -5.22%
same,inhibition,"[4]; BGB combo, at 5 µM",78% and 92.3%
same,inhibition,[4]; at 0.5 µM,53.6% (inactive) and 64.1% (inactive)
same,inhibition,"[4]; cisplatin combo, at 5 µM",82.1% and 93.8%
same,inhibition,[4]; [22],46.9% and 59.7%
same,inhibition,[4]; [23],51% and 63.1%
same,inhibition,"[4]; single agent, at 5 µM",88% and 95.5%
same,inhibition,[5]; at 0.5 µM,-4.7% (inactive) and -8.97% (inactive)
same,inhibition,[5]; [21],1.41% and -17.3%
same,inhibition,[5]; [24],10.9% and 4.47%
same,inhibition,"[5]; measured here: combination with cisplatin, at 5 µM",22.9% and 27.7%
same,inhibition,[6]; at 0.5 µM,63.9% (inactive) and 81.2% (active)
same,inhibition,"[6]; measured here: with BGB IC20, at 0.5 µM",57.1% and 81.5%
same,inhibition,"[6]; measured here: with BGB IC20, at 5 µM",98.1% and 98.9%
same,inhibition,"[6]; measured here: with cisplatin IC20, at 0.5 µM",63.4% and 77.7%
same,inhibition,"[6]; measured here: with cisplatin IC20, at 5 µM",99.6% and 99.8%
same,inhibition,"[6]; single agent, at 5 µM",99.4% and 99.7%
same,inhibition,[7]; at 0.5 µM,49.3% (inactive) and 53.1% (inactive)
same,inhibition,"[7]; measured here: BGB combination, at 0.5 µM",36% and 34.4%
same,inhibition,"[7]; measured here: BGB combination, at 5 µM",73.1% and 71.2%
same,inhibition,"[7]; measured here: cisplatin combination, at 0.5 µM",49.6% and 58.2%
same,inhibition,"[7]; measured here: cisplatin combination, at 5 µM",83.3% and 88.6%
same,inhibition,[8]; at 0.5 µM,-19.6% (inactive) and -7.59% (inactive)
same,inhibition,"[8]; cisplatin combination, at 0.5 µM",12.3% and 2.14%
same,inhibition,"[8]; cisplatin combination, at 5 µM",27.6% and 23.9%
same,inhibition,"[8]; measured here: BGB IC40 combination 0.05 uM, at 0.05 µM",-12.5% and 39.7%
same,inhibition,"[8]; single agent, at 5 µM",19.5% and 27.4%
same,inhibition,[9]; at 0.5 µM,-23.3% (inactive) and -2.62% (inactive)
same,inhibition,"[9]; cisplatin combo, at 5 µM",23% and 40.9%
same,inhibition,"[9]; measured here: BGB IC40 combination, at 0.05 µM",-29.1% and -17.5%
same,inhibition,[9]; [24],-8.55% and 20.3%
same,inhibition,"[9]; single agent, at 5 µM",28.8% and 46%
same,inhibition,[10]; at 0.5 µM,44.9% (inactive) and 71.7% (inactive)
same,inhibition,[10]; [22],41.5% and 64%
same,inhibition,[10]; [23],45.4% and 75.2%
same,inhibition,"[10]; single agent, at 0.05 µM",4.76% and 55.4%
same,inhibition,"[10]; single agent, at 5 µM",98% and 98.8%
COc1ccc(-c2cc(=O)c3c(O)cc(O[C@@H]4O[C@H](CO[C@@H]5O[C@@H](C)[C@H](O)[C@@H](O)[C@H]5O)[C@@H](O)[C@H](O)[C@H]4O)cc3o2)cc1O,outcome,[1],inactive
same,outcome,[11],inactive
same,outcome,[2],inactive
same,outcome,[12],inactive
same,outcome,[13],inactive
CC1(C)[C@@H](O[C@H]2O[C@H](C(=O)O)[C@@H](O)[C@H](O)[C@H]2O[C@@H]2O[C@H](C(=O)O)[C@@H](O)[C@H](O)[C@H]2O)CC[C@]2(C)[C@H]3C(=O)C=C4[C@@H]5C[C@@](C)(C(=O)O)CC[C@]5(C)CC[C@@]4(C)[C@]3(C)CC[C@@H]12,outcome,[12],inactive
C[C@H]1O[C@@H](O[C@H]2[C@@H](O)C[C@H](O[C@H]3[C@@H](O)C[C@H](O[C@H]4CC[C@@]5(C)[C@H](CC[C@@H]6[C@@H]5C[C@@H](O)[C@]5(C)[C@@H](C7=CC(=O)OC7)CC[C@]65O)C4)O[C@@H]3C)O[C@@H]2C)C[C@H](O)[C@@H]1O,survival,[14],0.667 (inactive)
same,AC50,[1],0.166 µM (active)
same,AC50,[11],0.132 µM (active)
same,AC50,[2],0.166 µM (active)
same,AC50,[12],0.0959 µM (active)
O=C(O)C1=CCCNC1,period change,[15],0.125 h (inactive)
same,inhibition,[16],-3% (inactive)
same,fluorescence ratio (interference),[17],1 (inactive)
same,remaining activity,[18],107% (inactive)
same,outcome,[19],inactive
C[C@H](CCC(=O)O)[C@H]1CC[C@H]2[C@@H]3[C@H](O)C[C@@H]4C[C@H](O)CC[C@]4(C)[C@H]3CC[C@]12C,survival,[14],11.7 (inactive)
same,outcome,[1],inactive
same,outcome,[11],inactive
same,outcome,[12],inactive
same,outcome,[13],inactive
C=C1CC[C@@H]2[C@](C)(CO)[C@H](O)CC[C@@]2(C)[C@@H]1C/C=C1/C(=O)OC[C@H]1O,AC50,[1],16.6 µM (active)
same,AC50,[11],20.9 µM (active)
same,AC50,[2],11.8 µM (active)
same,IC50,[13],20.9 µM (active)
CC1(C)[C@@H](O)CC[C@]2(C)[C@H]3C(=O)C=C4[C@@H]5C[C@@](C)(C(=O)O)CC[C@]5(C)CC[C@@]4(C)[C@]3(C)CC[C@@H]12,outcome,[1],inactive
same,outcome,[12],inactive
same,outcome,[13],inactive
COc1c(O)cc2c(c1O)[C@@H]1O[C@H](CO)[C@@H](O)[C@H](O)[C@H]1OC2=O,outcome,[12],inactive
CCC(=O)NCC[C@@H]1CCc2ccc3c(c21)CCO3,outcome,[1],inactive
same,outcome,[11],inactive
same,outcome,[2],inactive
same,outcome,[12],inactive
same,outcome,[13],inactive
CCCn1c(=O)c2[nH]c(C3CCCC3)nc2n(CCC)c1=O,inclusion score,[20],2
same,period change,[15],-0.025 h (inactive)
same,inhibition,[16],0% (inactive)
same,fluorescence ratio (interference),[17],1 (inactive)
same,remaining activity,[18],119% (inactive)
same,outcome,[19],inactive
C[C@@]12C[C@@]3(O)O[C@@H](O1)[C@]1(COC(=O)c4ccccc4)[C@H]3C[C@@]12O[C@@H]1O[C@H](CO)[C@@H](O)[C@H](O)[C@H]1O,outcome,[12],inactive
O=C(/C=C/c1ccc(O)c(O)c1)O[C@H](Cc1ccc(O)c(O)c1)C(=O)O,remaining activity,[18],105% (inactive)
COc1ccc(C(Cl)=C(c2ccc(OC)cc2)c2ccc(OC)cc2)cc1,survival,[14],4.42 (inactive)
C[C@H](CCC(=O)O)[C@H]1CC[C@H]2[C@@H]3CC[C@@H]4C[C@H](O)CC[C@]4(C)[C@H]3CC[C@]12C,survival,[14],3.25 (inactive)
